High-throughput results from PubChem.
CHT allo act = CHT positive allosteric modulators, primary screen, cell-based, membrane potential dye, choline EC20; B-score at 10 µM; CHT-expressing cells; hits give high values; LV-AA mutant CHT in HEK293 cells; High affinity choline transporter 1 (Homo sapiens), Q9GZV3; hit rate 0.49% among 310,000;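 active = initial fluorescence not abnormally high and integrated response B-score, plate-corrected, over 3 SD above library mean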
Target sequence (Q9GZV3 whole entry, looked up): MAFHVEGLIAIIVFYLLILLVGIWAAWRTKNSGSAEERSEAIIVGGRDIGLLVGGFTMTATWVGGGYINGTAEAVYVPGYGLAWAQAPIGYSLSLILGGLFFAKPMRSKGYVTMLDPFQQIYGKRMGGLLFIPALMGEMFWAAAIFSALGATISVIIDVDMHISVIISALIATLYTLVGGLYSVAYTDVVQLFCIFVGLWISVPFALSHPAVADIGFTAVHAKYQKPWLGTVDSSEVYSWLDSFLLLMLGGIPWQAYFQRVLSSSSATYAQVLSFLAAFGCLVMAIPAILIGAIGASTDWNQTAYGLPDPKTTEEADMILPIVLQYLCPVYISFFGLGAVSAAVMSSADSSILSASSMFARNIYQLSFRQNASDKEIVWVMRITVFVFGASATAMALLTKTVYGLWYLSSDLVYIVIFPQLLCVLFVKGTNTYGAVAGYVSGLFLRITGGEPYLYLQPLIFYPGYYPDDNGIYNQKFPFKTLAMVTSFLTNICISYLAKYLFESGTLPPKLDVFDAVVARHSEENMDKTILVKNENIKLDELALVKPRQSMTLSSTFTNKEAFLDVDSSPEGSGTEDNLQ
CHT inh = inhibitors of human choline transporter CHT; High affinity choline transporter 1 (Homo sapiens), Q9GZV3; CHT-expressing cells, membrane potential dye, choline response; hits give low values; B-score at 10 µM; hit rate 0.86% among 310,000; AID 488975, 2010;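 active = B-score over 3 SD under the library average, and starting fluorescence ratio not unusually high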;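 note: choline stimulus applied at its EC90 after an EC20 pre-addition; B-score computed on integrated fluorescence ratio after choline addition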
MIN6 prolif = inducers of MIN6 beta-cell proliferation, primary screen, ATP luminescence, uHTS | MIN6 cells proliferation, ATPlite luminescence, 48 h; cells starved in 0.2% serum; 100% = growth in 10% serum | proliferation, % at 10 µM | hit rate 0.29% among 330,000 | AID 2380, 2010;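 active = compounds whose signal lies at least 3.5 SD above the mean of all wells on their plate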
TAG inh = inhibitors of triacylglycerol accumulation, primary screen, cell-based, uHTS, fluorescence, H9c2; inhibition, % at 12.5 µM; H9c2 cells, Nile Red lipid (TAG) fluorescence; cells loaded with 200 µM oleic acid; hit rate 0.66% among 230,000;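 active = pattern-corrected inhibition of lipid staining of at least 50% with the nuclear-stain viability signal not falling by more than 50%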
CHT act confirm = CHT activators, confirmation, cell-based, membrane potential dye, duplicate. shares compounds with CHT allo act. CHT-expressing cells, membrane potential dye fluorescence (FDSS); % of choline EC20–EC90 response window; HEK293 expressing CHT LV-AA mutant; choline added at its EC20. activation, % at 10 µM. hit rate 91% among 2,500;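 active = primary screen active, with duplicate mean activation above negative control mean plus 3 SD, cut at about 11% in these data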
HEK293 MP dye = membrane potential response in parental HEK293 cells, counter-screen for CHT activator project, cell-based, membrane potential dye; shares compounds with CHT allo act; membrane potential dye fluorescence (FDSS); measured after EC20 choline addition; ratio readout change at 10 µM, hits read low; hit rate 62% among 2,500; AID 623908, 2012;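 active = duplicate-averaged ratio beyond 3 SD from buffer wells, up or down, though filed actives are nearly all decreases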
Each line names hits and unclear results; the compound was inactive in the other large screens (follow-up assays come after a bar, where shown). Hits are enriched below; roughly 1.7% of the tested compounds scored in any of these assays.

CCN1CCN(c2ccc(S(=O)(=O)N3CCCCC3)cc2NC(=O)/C=C/c2cccc(OC)c2OC)CC1	none (no result: TAG inh) | CHT act confirm 40.8 | HEK293 MP dye -31.5
O/N=C/c1cc(Br)ccc1OCc1ccc(F)cc1	none
CCC1CCCCN1C(=O)c1c[nH]c2ccc(S(=O)(=O)N(C)c3ccc(Cl)cc3)cc2c1=O (centres undefined)	none (no result: TAG inh) | CHT act confirm 30 | HEK293 MP dye inactive
COc1cccc(CNC(=O)CCS(=O)(=O)c2ccccc2Cl)c1	none (no result: CHT allo act, CHT inh)
CC(=O)Nc1ccc(-c2nc3cc(Cl)ccc3o2)cc1	none
CC(NS(=O)(=O)c1ccc(OCC(=O)NCc2ccccn2)cc1)c1ccccc1 (centres undefined)	none (no result: TAG inh)
FC(F)(F)COc1cc(-c2nnc(SCc3ccccc3)n2Cc2ccco2)cc(OCC(F)(F)F)n1	CHT allo act 9.2 | CHT act confirm 24 | HEK293 MP dye inactive
COc1ccc(OC)c2nc(-c3ccncc3)ccc12	none (no result: TAG inh) | CHT act confirm 52 | HEK293 MP dye -52
CCOc1ccc(N(C)S(=O)(=O)c2ccc3[nH]cc(C(=O)NCC(OC)OC)c(=O)c3c2)cc1	none (no result: TAG inh) | CHT act confirm 21 | HEK293 MP dye inactive
O=C(NC1CCCC1)C(c1ccsc1)N(Cc1ccco1)C(=O)Cc1cccs1 (centres undefined)	CHT allo act 7.4 | CHT act confirm 33 | HEK293 MP dye inactive
COc1ccc(N2C(=NC(=O)C(C)Oc3ccccc3)SC3CS(=O)(=O)CC32)cc1 (centres undefined)	none (no result: TAG inh)
Cc1ccn2c(NC(=O)c3ccccc3)c(-c3ccccc3)nc2c1	none | CHT act confirm 30 | HEK293 MP dye -48
Cc1ccc(COn2c(-c3ccc(Cl)cc3Cl)nc3ncccc32)cc1	CHT allo act 6.6 | CHT act confirm 31 | HEK293 MP dye inactive
Brc1cc2ccccc2[n+](Cc2ccccc2)c1	CHT allo act 6.96 | CHT act confirm 76.2 | HEK293 MP dye -67.4
CC(C)(C)Nc1c2ccccc2nc2ccccc12	none (no result: TAG inh) | CHT act confirm 36.9 | HEK293 MP dye -57.5
Cc1cc(N2CCN(C3CCCC3)CC2)n2c(nc3ccccc32)c1C#N	CHT allo act 7.1 (no result: TAG inh) | CHT act confirm inactive | HEK293 MP dye inactive
S=C(Nc1cccc(Cl)c1)N(CCCN1CCCC1)Cc1cccn1Cc1ccc(Cl)cc1	none
Cc1cc(C)c2[nH]c(=O)c(C(c3nnnn3CC3CCCO3)N3CCCC(C)C3)cc2c1 (centres undefined)	CHT allo act 7.3 | CHT act confirm inactive | HEK293 MP dye inactive
CC(=O)c1sc(N/N=C/c2cccc(O)c2)nc1C	none
Cc1cc(OC(C)C(=O)NCCCN2CCOCC2)c2c(C)cc(=O)oc2c1 (centres undefined)	none (no result: TAG inh) | CHT act confirm 50 | HEK293 MP dye -41
NCCCC[C@H]1CN=C(N)N1CCc1cccc2ccccc12	none (no result: TAG inh)
Cc1cccc(OCc2n(CC(=O)OC3CC(C)CCC3C(C)C)c3ccccc3[n+]2C)c1 (centres undefined)	CHT allo act 9.3, TAG inh 98 | CHT act confirm 41 | HEK293 MP dye inactive
Cc1cccc(-c2nc3c(c(=O)c4ccccc4n3C)c(=O)n2-c2ccccc2)c1	none
COc1ccccc1C(CNc1ncnc2sc(C)c(C)c12)N(C)C (centres undefined)	none (no result: TAG inh) | CHT act confirm 54.0 | HEK293 MP dye -51.8
CCOC(=O)c1cnc2ccc(Br)cc2c1NCCO	none (no result: TAG inh)
CCOc1ccc2[nH]c(C)c(CN(C)C)c(=O)c2c1	none (no result: TAG inh) | CHT act confirm 52.6 | HEK293 MP dye -25
CCN1CCN(c2ccc(S(=O)(=O)N3CCCCC3)cc2NC(=O)Cc2ccc(OC)cc2)CC1	none | CHT act confirm 39.5 | HEK293 MP dye -35.8
COc1ccccc1N1CCN(C2=Nc3cccc4cccc2c34)CC1	none | CHT act confirm 39.1 | HEK293 MP dye -58.4
CCc1ccc(S(=O)(=O)Nc2cc3c(cc2N2CCOCC2)n(C)c(=O)c(=O)n3C)cc1	CHT allo act 7.23 (no result: TAG inh) | CHT act confirm 55.5 | HEK293 MP dye -46.7
COc1cc(-c2nc3cccc(C)n3c2NCC2CCCO2)ccc1O (centres undefined)	CHT allo act 6.74 | CHT act confirm 35.9 | HEK293 MP dye -40.4
CCC(=O)N1CCN(c2ccccc2NC(=O)c2ccc([N+](=O)[O-])o2)CC1	CHT allo act 8.85 (no result: TAG inh) | CHT act confirm 11.9 | HEK293 MP dye inactive
CCOC(=O)CSc1nc2sc3c(c2c(=O)n1C1CCCCC1)CCN(C)C3	CHT allo act 8.1 | CHT act confirm 27 | HEK293 MP dye -29
CC1CCN(c2ccccc2NC(=O)c2ccc(F)cc2)CC1	CHT allo act 9.3 (no result: TAG inh) | CHT act confirm 23 | HEK293 MP dye inactive
CC(C)(C)c1ccc2c(c1)OC(C(=O)N/N=C/c1ccc([N+](=O)[O-])o1)CO2 (centres undefined)	none
CCOC(=O)C1=C(C)NC(C)=C(C(=O)OCC)C1C(=O)OCC(=O)N1CCOCC1	none (no result: CHT allo act, CHT inh)
CC1CCCN(CC(O)CN)C1 (centres undefined)	none
CCCCNc1c(-c2ccc(OC)c(SC3CCCCC3)c2)nc2ccc(C)cn12	none (no result: CHT allo act, CHT inh)
CCOC(=O)C1(C(F)(F)F)N=C(c2cccnc2)OC(N2CCCCC2)=N1 (centres undefined)	none (no result: TAG inh)
COc1ccc(C(=O)C2CCCN(Cc3cccc4c3OCO4)C2)cc1OC (centres undefined)	none
CC1(C(=O)NS(=O)(=O)c2ccc(Cl)cc2)CCN1C(=O)c1ccco1 (centres undefined)	none (no result: CHT allo act, CHT inh, MIN6 prolif)
Cc1cc(=O)[nH]c(-c2cccnc2)n1	none
Cc1c(O)c(CN2CCCC2)cc2c3c(c(=O)oc12)CCC3	CHT allo act 9.8 (no result: TAG inh) | CHT act confirm 37 | HEK293 MP dye -72
Oc1ccccc1N=Nc1nc(-c2ccccc2)c(-c2ccccc2)[nH]1	none | CHT act confirm inactive | HEK293 MP dye inactive
Cc1ncoc1C(=O)NC1CCCc2c1cnn2-c1ccc(C(C)(C)C)cc1 (centres undefined)	none (no result: CHT allo act, CHT inh)
Cc1ccc(C)c(-c2[nH]ncc2CN2CCCC(CO)(Cc3ccccc3C)C2)c1 (centres undefined)	CHT allo act 6.4 | CHT act confirm 17 | HEK293 MP dye inactive
COc1ncccc1-c1nnn(-c2ccc(Cl)nc2)n1	none | CHT act confirm 48 | HEK293 MP dye -41
COc1cccc(-c2cc3nc4c(c(N5CCC6(CC5)OCCO6)n3n2)CCC4)c1	none (no result: TAG inh)
Cn1nc(C(C)(C)C)cc1C(=O)N1CCCCC1c1cc(C(=O)Nc2ccccc2)no1 (centres undefined)	none (no result: CHT allo act, CHT inh, MIN6 prolif)
CC1CCC2(CC1)NC(=O)N(CC(=O)Nc1cccc(C#N)c1)C2=O (centres undefined)	none (no result: CHT allo act, CHT inh)
O=C(COC(=O)c1cc(NS(=O)(=O)c2cccs2)ccc1O)Nc1ccccc1	none
